Screening results from PubChem BioAssay.
The list is not random: actives were taken first. Their share in the collection is about 4.7%.
DRD3 antagonist: qHTS of D3 Dopamine Receptor Antagonist: qHTS. max response, negative = inhibition, %. D3R cells, DiscoveRx beta-arrestin luminescence, antagonist mode; stronger effect = lower value. hit rate 2.5% among 360,000. D(3) dopamine receptor (Homo sapiens), P35462; in the data active = max response below about -50%; inconclusive = no clear call, values can overlap the other calls
Target sequence (P35462 whole entry, looked up): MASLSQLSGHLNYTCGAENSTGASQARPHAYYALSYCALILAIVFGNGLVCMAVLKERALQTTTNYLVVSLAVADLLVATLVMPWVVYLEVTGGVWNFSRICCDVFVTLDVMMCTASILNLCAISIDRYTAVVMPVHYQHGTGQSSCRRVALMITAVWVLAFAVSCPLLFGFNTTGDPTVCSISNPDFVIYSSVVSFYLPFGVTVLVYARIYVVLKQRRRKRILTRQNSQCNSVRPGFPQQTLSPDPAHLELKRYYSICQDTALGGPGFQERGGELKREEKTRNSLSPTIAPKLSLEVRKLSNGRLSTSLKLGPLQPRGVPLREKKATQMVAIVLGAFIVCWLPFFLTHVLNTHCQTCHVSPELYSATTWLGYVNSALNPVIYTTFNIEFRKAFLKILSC
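Cells expressing the human receptor were seeded at 1500 cells/well, incubated overnight at 37 degrees C in 5% CO2, then exposed to library compounds with dopamine controls for 90 minutes at 37 degrees C before luminescent detection.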
ATXN2 expr inh: Primary qHTS for Inhibitors of ATXN expression; hit rate 0.72% among 360,000; HEK-293 ATXN2-luciferase reporter, luminescence, 24 h; Potency, µM (top dose mostly 57 µM), hits mostly inhibitors; AID 1745845, 2022; also: nearly all actives have a fitted effect of over 55% in size
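qHTS (up to 57 uM final) was run with 24 h compound exposure of reporter cells at 37 °C. Each well was multiplexed: SteadyGlo luminescence measured ATXN2-luciferase expression after a fluorogenic Gly-Phe-AFC viability readout (25 uM final).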
D3 ag: qHTS of D3 Dopamine Receptor Agonist: qHTS. D(3) dopamine receptor (Homo sapiens), P35462. D3R DiscoveRx beta-arrestin cells, luminescence, 90 min. max activation, %. hit rate 0.58% among 410,000. AID 652048, 2013; in the data active = max activation above about 30%
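Cells at 1500/well, incubated overnight, then treated with pinned compounds (dopamine as control) for 90 min at 37 degrees C. DiscoveRx reagent added for 30 - 60 minutes at room temperature; luminescence read.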
TGFb SMAD3 inh: qHTS for Inhibitors of TGF-b | Potency, µM (titrated, usually from 46.1 µM), most hits filed as inhibitors | hit rate 1.2% among 410,000 | HepG2 CAGA-GFP TGF-b/SMAD3 reporter, GFP fluorescence, 18 h; TGF-beta stimulated, 500 pg/mL final; also: nearly all actives have a fitted effect of over 65% in size
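HEPG2 CAGA-GFP, 1000 cells/well; 2 h settle, 37 C; cpd via pin tool; TGF-b 500 pg/mL final; 18 h, 37 C; GFP imaging ex488/em500-530; %Activity normalised to -TGF-b and +DMSO controls; CRC fit, curve class.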
HepG2 viability: qHTS for Inhibitors of TGF-b: Cytotox Counterscreen. HepG2 CAGA-GFP viability, ATP luminescence, 18 h. Potency, µM (titrated, usually from 46.1 µM), most hits filed as cytotoxic. hit rate 0.76% among 410,000. AID 588856, 2011
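HepG2 CAGA-GFP cells (1000/well, DMEM with 1% FBS) received compound, then TGF-beta at 500 pg/mL final, and were incubated 18 hours at 37 degrees C. Viability was read by CellTiter-Glo luminescence. Media-only wells were set as complete cell-killing and DMSO as no toxicity.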
S2 tox: Viability Counterscreen for Primary qHTS for Inhibitors of ATXN expression. Potency, µM (series often up to 56.7 µM), most hits filed as cytotoxic. hit rate 0.49% among 400,000. S2 cells (HEK-293 line with an ATXN2-luciferase reporter) viability, CellTiter-Fluor protease fluorescence, 24 h; also: nearly all actives have a fitted effect of over 40% in size
Numbers stand for hits; i = inactive; ? = inconclusive; nt = no result shown; [ ] = another dose, or the depositor's remark. Unless noted, calls follow the shape of the dose curve; as a rule, active = well fitted curve in the direction sought with a large enough effect; inconclusive = small, poorly fitted or top-dose-only effect, or another doubt; inactive = no such curve, though single readings can be large; an effect the other way counts as inactive or inconclusive.

SMILES	DRD3 antagonist	ATXN2 expr inh	D3 ag	TGFb SMAD3 inh	HepG2 viability	S2 tox
CCCOc1ccc(Br)cc1/C=N/NC(=O)c1cc(OC)c(OC)c(OC)c1	i	i	i	i	i	i
CC(=O)Nc1ccc2ccccc2c1	i	i	i	i	i	i
Cc1cccc(N(C(=O)Cc2cccs2)C(C(=O)NC2CCCC2)c2ccncc2)c1 (stereo unspecified)	i	i	i	i	i	i
CC(=O)N1CCc2cc(S(=O)(=O)CCC(=O)N3CCN(c4ccccc4F)CC3)ccc21	i	i	i	i	i	i
Cc1ccc(C2Nc3cccc4cccc(c34)N2)s1	-60.6	i	i	i	i	i
CCCCSCCCNC(=O)c1cn(C)c2ccc(S(=O)(=O)N3CCCCCC3)cc2c1=O	nt	i	i	i	i	i
Cc1ccc(-c2cn3nc(C)c(C)nc3n2)cc1	i	6.31µM	i	i	i	nt
COc1ccccc1CCNc1ncnc2sc(C(=O)N3CCCN(C=O)CC3)c(C)c12	nt	nt	nt	nt	nt	i
CN(C)C(=O)NC1c2ccccc2-c2ccccc21	i	i	i	i	i	i
c1ccc(N2CCN(Cc3cn4cccnc4n3)CC2)cc1	-59.0	i	i	i	i	i
COc1ccc(CNC(=O)c2sc3nc4c(c(C(F)(F)F)c3c2N)CCC4)cc1OC	i	i	i	?	i	i
CCCCCCCN(c1ccccc1)C1C[C@H]2CCCC(=O)N3CC[C@@H](C1)[C@@H]23 (stereo partly specified)	nt	nt	nt	14µM	i	nt
CCn1c(-c2cc(Br)cc(OC)c2O)nc2cc(S(=O)(=O)N(C)C)ccc21	i	i	36.6	i	i	i
CCOC(=O)C1(C(F)(F)F)N=C(c2cccnc2)OC(N2CCOCC2)=N1 (stereo unspecified)	-59	i	i	i	i	i
Nc1nc(N)c2cc(S(=O)(=O)c3cccc(C(F)(F)F)c3)ccc2n1	i	nt	i	i	1.3µM	i
CCOC(=O)[C@H]1[C@H]2COc3ccc(C)cc3[C@@H]2N2C(=O)c3cc(OC)c(OC)cc3NC(=O)[C@@]12C	-60.3	i	i	i	i	i
COc1cc2c(cc1OC)/C(=C/c1ccc(N(C)C)cc1)C=C2	nt	nt	nt	i	i	nt
COc1ccc(-n2c(Cc3cccn3C)nnc2SCC(=O)Nc2cccc(OC)c2)cc1	i	i	i	i	i	i
COc1ccc(C#Cc2c(C=O)n(C)c3ccccc23)cc1	i	i	i	?	i	nt
O=C(NCCc1ccccc1)c1ccc2c(c1)OCCO2	i	2.51µM	i	i	i	i
O=C(NC1CCCC1)c1ccc(CSc2nc3ccncc3n2Cc2cccc(F)c2)cc1	nt	i	i	?	i	?
COc1ccc(NC(=O)c2cn(CC(C)C)c(=O)c3cc(OC)c(OC)cc23)cc1Cl	nt	i	i	i	i	i
O=C(c1ccc(C(=O)N2CCC(N3CCCC3)CC2)c(Nc2ccccc2)c1)N1CCC(N2CCCC2)CC1	nt	i	nt	nt	nt	nt
COc1cc(OC)cc(C2=Cc3ccc(OC)cc3C(CC(C)=O)N2c2ccc(C#CC3(O)CCCCC3)cc2)c1 (stereo unspecified)	i	i	i	nt	nt	?
COc1ccc(OCC(=O)N2CCN(C(=O)c3ccco3)CC2)cc1	-54	i	i	i	i	i
SMILES	DRD3 antagonist	ATXN2 expr inh	D3 ag	TGFb SMAD3 inh	HepG2 viability	S2 tox
CC(C)C[C@@H](CN1CCC[C@@H]1CN1C(=S)NC[C@@H]1Cc1ccccc1)N1C[C@H](Cc2ccc(O)cc2)N(CC2CCCCC2)C1=S	i	i	i	?	i	?
Cn1c(=O)c2cc(NC(=O)CC(C)(C)C)ccc2n1-c1ccccc1F	i	i	i	i	i	i
COc1ccc(-c2cn3c(n2)sc2cc(C(=O)NCCc4ccc(OC)cc4OC)ccc23)cc1	nt	nt	i	i	i	nt
CS(=O)(=O)c1ccc2nc(NC(=O)c3cccs3)sc2c1	i	?	i	i	10µM	i
CN1CCc2cc(Cl)c(O)cc2[C@@H](c2ccccc2)C1	-83.4	i	i	i	i	?
CN(C)CC[C@H](CSc1ccccc1)Nc1ccc(S(=O)(=O)NC(=O)c2ccc(N3CCN(Cc4ccccc4-c4ccc(Cl)cc4)CC3)cc2)cc1[N+](=O)[O-]	nt	i	nt	nt	nt	nt
COc1cccc(CNC(=O)c2cc(S(=O)(=O)N3CCCCC3)c[nH]2)c1	i	i	i	i	i	i
COc1ccc(CNc2nc3ccccc3n2Cc2ccc(Cl)cc2)cc1OC	i	i	i	14µM	i	i
O=C(O)c1cccc(COc2ccccc2Cl)c1	i	0.708µM	i	i	i	i
COc1cccc(-n2c(SCC(=O)Nc3cccc(Cl)c3)nc3c(oc4ccccc43)c2=O)c1	nt	i	i	?	i	?
C=CCOc1cccc(C2C(C(=O)c3ccc(C)o3)=C(O)C(=O)N2CCN(C)C)c1 (stereo unspecified)	-64	i	i	i	i	i
CCOc1ccccc1N(C)C(=O)Cn1cnc2sc(C)c(S(=O)(=O)N3CCC(C)CC3)c2c1=O	nt	i	i	i	i	i
Cc1ccc(C(=O)OCC(=O)N2CCOCC2)cc1	i	i	i	i	i	i
CCN(CC(=O)Nc1ccc(NC(C)=O)cc1)c1ccc(C(F)(F)F)cn1	i	i	i	i	3.55µM	i
COc1ccc2c(c1)C[C@]1(C)c3ccccc3C(=O)N(Cc3ccccc3)[C@H]21	i	?	i	11µM	i	?
Cc1cc(C)nc(NS(=O)(=O)c2ccc(NC(=O)c3cccc(N4C(=O)CCC4=O)c3)cc2)n1	-59	i	i	i	i	i
CCn1nc(C)c(CN2CCC3(CCC(CNC(=O)c4ccccc4)O3)CC2)c1C (stereo unspecified)	nt	nt	nt	nt	nt	i
CCOc1ccc(-c2nnn(CC(=O)c3ccc4c(c3)OCCO4)n2)cc1	i	i	37	?	i	i
O=C(/C=C/c1ccccc1)CC(O)(c1ccccc1)C(F)(F)C(F)F (stereo unspecified)	i	?	i	13µM	i	?
CN(C(=O)COc1ccccc1C(=O)Nc1ccccc1)c1ccccc1	nt	nt	nt	?	i	nt
O=C(Nc1ccc(S(=O)(=O)N2CCCCC2c2cccnc2)cc1)c1ccc(Br)cc1 (stereo unspecified)	nt	14µM	i	i	i	11µM
O=C(/C=C/c1ccccc1)N1CCN(CCN2C(=O)c3cccc4cccc(c34)C2=O)CC1	-95.9	i	i	i	i	i
